# In the library only some 12% were active in any assay of this set; here they are far more common.
# JMJD2A Tudor inh: inhibitors of human JMJD2A Tudor domain | O75164 | Potency, µM (doses to about 114 µM), hits mostly inhibitors | actives 4.4% (n = 390,000) | AlphaScreen JMJD2A-Tudor / H3K4me3 peptide binding; further: nearly all actives have a fitted effect of over 50% in size
# Sfp inh: blocks B. subtilis Sfp PPTase activity | Q9F4F7 | Biochemical Sfp PPTase activity, qHTS | Potency, µM, actives largely listed as inhibitors | actives 3.5% (n = 310,000);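 further: the enzyme is Sfp with the accession as filed and its product quenches rhodamine fluorescence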
#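 After 15 min at room temperature with compound, 15 nM Sfp received 5 uM rhodamine-CoA plus 12.5 uM BHQ-2-ybbR (50 mM Hepes pH 7.6, 10 mM MgCl2). Rate came from the fluorescence difference over 30 min, ex 525/em 598 nm.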
# HP1b binding inh: HP1-beta chromodomain-methylated histone interaction inhibition; AlphaScreen HP1-beta / biotin-H3K9me3 peptide binding; Potency, µM (top dose mostly 114 µM), hits mostly inhibitors; actives 0.56% (n = 390,000); AID 540317; further: nearly all actives have a fitted effect of over 70% in size
# Target sequence (P83916 whole entry, looked up): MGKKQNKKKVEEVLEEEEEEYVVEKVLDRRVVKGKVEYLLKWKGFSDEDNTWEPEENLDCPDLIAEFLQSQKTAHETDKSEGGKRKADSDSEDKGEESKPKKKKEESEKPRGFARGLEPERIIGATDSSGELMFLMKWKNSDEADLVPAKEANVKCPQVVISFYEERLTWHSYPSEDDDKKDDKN
#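 Compound inhibition of the preformed complex between 50 nM HP1-beta and 50 nM biotinylated H3K9me3 peptide was read by AlphaScreen. Buffer was PBS pH 7.4 with 0.01% Tween-20. Incubations ran 30 min at room temperature, with 10 ug/mL donor/acceptor beads.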
# PLK1 PBD inh: blocks phosphopeptide binding to human PLK1 polo-box domain. Plk1 PBD binding of FITC phosphopeptide, fluorescence polarization. P53350. AID 720504. Potency, µM, hits mostly inhibitors. actives 2.8% (n = 360,000); further: series mostly up to about 57 µM; nearly all actives have a fitted effect of over 65% in size
# BAZ2B block: inhibitors of human BAZ2B bromodomain. Potency, µM (highest dose often 114 µM), actives largely listed as inhibitors. Q9UIF8. actives 4.4% (n = 360,000). AlphaScreen BAZ2B-H3K14Ac peptide displacement; further: nearly all actives have a fitted effect of over 60% in size
#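 Compounds, titrated to a top concentration of 110 uM, were incubated 30 min at room temperature with preformed BAZ2B/acetyl-K14 H3 peptide complex (50 nM each). Proximity signal was measured by AlphaScreen after 20 min with beads.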
# G9a block: blocks human histone lysine methyltransferase G9a; actives 8.8% (n = 350,000); Q96KQ7; G9a H3K9 monomethylation, AlphaScreen, 2 h; Potency, µM (titrated, usually from 102 µM), hits mostly inhibitors; further: nearly all actives have a fitted effect of over 75% in size
# Target sequence (Q96KQ7 913-1193 limits assumed): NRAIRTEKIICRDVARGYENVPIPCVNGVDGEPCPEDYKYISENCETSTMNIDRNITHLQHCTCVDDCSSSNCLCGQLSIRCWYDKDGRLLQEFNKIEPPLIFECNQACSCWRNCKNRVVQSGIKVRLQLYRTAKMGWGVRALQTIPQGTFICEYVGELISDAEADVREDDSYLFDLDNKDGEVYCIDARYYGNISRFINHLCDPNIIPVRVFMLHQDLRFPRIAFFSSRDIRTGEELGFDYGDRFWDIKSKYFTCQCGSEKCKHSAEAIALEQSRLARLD
#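 Chemiluminescent proximity detection of H3K9 monomethylation, read after 10 min bead incubation in the dark. Reaction: 20 nM G9a, 500 nM biotin-H3K9 peptide, 20 uM SAM cofactor, 2 h, room temperature, following 15 min enzyme-compound preincubation.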
# Hits are given with their value; n = inactive; u = inconclusive; x = no result given; ! = repeats disagree; [ ] = remark or other dose. The call rests on the fitted dose curve; in most records, active means well fitted curve in the direction sought with a large enough effect; inconclusive means small, poorly fitted or top-dose-only effect, or another doubt; inactive means no such curve, though single readings can be large; an effect the other way counts as inactive or inconclusive.
SMILES,JMJD2A Tudor inh,Sfp inh,HP1b binding inh,PLK1 PBD inh,BAZ2B block,G9a block
Nc1ccc(N=Nc2ccccc2O)c(N)c1,35µM,x,u,n,x,x
COc1ccc(CCNC(=S)NC(=O)c2ccc(Br)cc2)cc1OC,n,n,n,n,32µM,n
CSc1nnc(NC(=O)c2ccc3c(c2)OCO3)s1,n,n,n,n,n,28µM
COc1cc([N+](=O)[O-])ccc1NC(=O)COC(=O)c1c[nH]c(=O)[nH]c1=O,n,x,n,n,x,x
O=C(Nc1sc2c(c1C(=O)O)CCCCC2)c1ccccc1,n,40µM,u,19µM,u,x
CCc1ccc2[nH]cc(S(=O)(=O)c3ccc(C(C)C)cc3)c(=O)c2c1,n,x,n,x,n,n
Cc1ccc(S(=O)(=O)N2C(=O)C(c3ccccc3)SC2=Nc2ccccc2)cc1 (centres undefined),n,20µM,u,9.5µM,n,7.9µM
CC(C)(C)c1ccc(-c2nc(SCCOc3ccc(Cl)cc3)n3[nH]c(=O)cc3n2)cc1,u,x,n,x,50µM,n
CCOc1ccc2nc(NS(C)(=O)=O)sc2c1,n,n,n,u,n,7.08µM
CCOc1ccccc1NC(=O)Cn1cnc2onc(-c3ccc(F)cc3)c2c1=O,n,x,n,x,n,n
COc1ccccc1NC(=S)NNC(=O)c1ccccc1Br,n,n,n,n,n,35.5µM
COc1ccc(/C=C(\C#N)c2nc(-c3cc4c(ccc5ccccc54)oc3=O)cs2)cc1O,n,x,n,x,n,n
CCC(C)(C)C1CCC2(CC1)NC(=O)N(CC(=O)N(C)Cc1ccc3c(c1)OCCO3)C2=O (centres undefined),n,x,n,n,n,n
CC(NCc1cccs1)C(=O)NC1CCCCC1 (centres undefined),20µM,u,u,n,40µM,u
COc1ccccc1N1CCN(S(=O)(=O)CCNC(=O)CC2CCCC2)CC1,x,x,x,n,x,x
Cc1cc(C)c(NC(=O)CSc2nc3ccccc3c3nc(CCn4cncc4C)nn23)c(C)c1,n,x,n,x,n,n
CC(C)N(CCn1cnc2c([nH]c3ccccc32)c1=O)C(C)C,n[11.4 µM],n,n,n,n,x
CCCCn1c(N)c(N(CC(C)C)C(=O)C2CC(=O)N(c3ccccc3C(C)CC)C2)c(=O)[nH]c1=O (centres undefined),n,x,n,n,n,79µM
CC[N+]1(C)CCC(O)(/C=C/c2ccccc2)C(C(=O)/C=C/c2ccccc2)C1 (centres undefined),40µM,x,71µM,u,x,x
CCOc1ccccc1CNS(=O)(=O)c1cnc[nH]1,n,n,n,n,n,n
O=S(=O)(NCCCCCNS(=O)(=O)c1ccccc1)c1ccccc1,n[11.4 µM],n,n,30µM,n,u
CCOc1cc(C(=O)Nc2ccc(N3CCOCC3)cc2)cc(Br)c1OC,n,n,n,n,n,u
Cc1ccc(NC(=O)c2ccc3c(c2)NC(=O)CS3)nc1,n,x,u,u,n,10µM
CC1(c2ccccc2)NC(=O)N(CC(=O)Nc2ccc(S(=O)(=O)Nc3ncccn3)cc2)C1=O (centres undefined),n,x,n,n,n,n[2.33 µM]
O=C(CNCCc1ccccc1)N1CCc2ccccc2C1,3.2µM,n,u,n,50µM,22µM
SMILES,JMJD2A Tudor inh,Sfp inh,HP1b binding inh,PLK1 PBD inh,BAZ2B block,G9a block
O=C(NCc1ccccc1Cl)c1ccc(Nc2nc3ccccc3n3nnnc23)cc1,n,x,n,x,n,n
COc1ccc(C(=O)OCC(=O)NC2CCCCCCC2)cc1OC,n,x,n,n,x,x
CC(C)N1C(=O)/C(=C\c2nc3ccccc3c(=O)[nH]2)c2ccccc21,u,n,u,n,31.6µM,25.1µM
Cn1c(-c2ccccc2)n[nH]c1=S,22µM,n,n,n,n,x
Nc1cc(N)nc(SCC(=O)c2ccc3c(c2)NC(=O)CO3)n1,n,n,n,n,n,35.5µM
CN1CCc2cc3c(cc2[C@@H]1[C@@H]1C(=O)Oc2c1ccc1c2OCO1)OCO3,x,n,x,x,x,x
Cc1ccc(NC(=O)N/C=C/c2ccco2)cc1,50.1µM,u,n,n,79.4µM,u
O=C(N/N=C/c1ccc(-c2ccccc2)o1)c1ccccc1O,n,n,n,n,n,x

# Source: PubChem BioAssay (National Center for Advancing Translational Sciences (NCATS))
